# Experimental data published in PubChem BioAssay AID624305 (National Center for Advancing Translational Sciences (NCATS), 2012).
# Results filed as inconclusive are left out. Activity calls are given as the source filed them. Calls follow the shape of the dose curve; as a rule, active = well fitted activation curve with a large enough effect; inconclusive = small, poorly fitted or top-dose-only effect; inactive = no such curve, though single readings can be large or run the other way.
# Assay: qHTS assay for re-activators of p53 using a Luc reporter: Hit Validation; also: nearly all actives have a fitted effect of over 75% in size; as to activation: 0% is about no effect
# Details: p53-responsive luciferase reporter cells, luminescence; series mostly up to 46.1 µM; activation: at the top concentration
# Source text: The p53 tumor suppressor plays a key role in suppression of tumorigenesis and in human carcinogenesis. It is frequently found inactivated in human cancers, mainly by point mutation. These point mutations are found in a wide variety of human cancers and a majority of them affect the DNA binding domain of the protein. The point mutations either alter native p53 conformation or abolish DNA contact. Additionally, cancer cells with p53 mutations are more resistant to chemo-radiation therapies.
# In order to find activators to reactivate this important protein, a cell-based screen for p53-dependent luciferase-reporter expression was developed. A p53-null H1299 lung cancer cell line was stably co-transfected with a temperature sensitive p53 mutant, p53-A138V, and a p53-responsive BP100-luciferase reporter. This cell model has previously been characterized in a gene chip profiling experiment for p53 activation. By lowering the culture temperature from 37 deg C (mutant p53 conformation) to 32 deg C (w.t. p53 conformation), a 30-60 fold increase in activation of luciferase activity is observed. At assay temperate, 37 deg C, basal reporter expression is very low and after the addition of detection reagent, a luminescent read-out is carried out. This is the hit validation assay, confirming the hits identified from the primary screen.
# NIH Chemical Genomics Center [NCGC]
# NIH Molecular Libraries Probe Production Centers Network [MLPCN]
# Assay Provider (PI): Yi Sung, University of Michigan at Ann Arbor
# 5ul of 1000 cells per well are dispensed in all wells except column 4, into white solid-bottom TC-treated Kalypsys plates. The cells are kept in Opti-MEM and supplemented with 10% FBS and dispensed using a Multidrop (Thermo). Then using the Kalypsys pin-tool, 23nl of compounds are pinned. The compounds are starting concentration at 10mM, with 1:5 dilution, 4 points, and the control compound nocodazole is pinned in column 1 at 25mM, 1:3 dilution, in duplicate, 25mM nocodazole is pinned in column 2. Please note, all concentrations are working concentrations. 5ul of 1pM purified luciferase enzyme is dispensed using the Kalypsys dispenser in column 4. Plates are incubated for 24 hrs at 37 deg C, 5% CO2, and 95% humidity. Then 4ul of the detection reagent Amplite (ABD Bioquest) is added using the Kalypsys dispenser. Plates are incubated for 10 min at ambient room temperature and are then read on the ViewLux (Perkin Elmer) using a clear filter for a luminescent read-out.
# Potency is read from the fitted curve at half-maximal effect.
Structure (SMILES),activation,Potency
Nc1c(C(=O)NCc2ccco2)c2nc3ccccc3nc2n1Cc1ccc(F)cc1,"-6.25% [at 46.1 µM, H1299 line expressing heat-sensitive Ala138Val p53] (inactive)",
COC(=O)C1=C(c2ccc(F)cc2OCc2ccccc2)C[C@@H]2CC[C@H]1N2C(=O)NCCOc1ccc(OC)cc1,-22.9% (inactive),
COC(=O)C1=C(c2cccc(C#N)c2)C[C@@H]2CC[C@H]1N2C(=O)NC1CC1,"16.7% [at 46.1 µM, H1299 line expressing heat-sensitive Ala138Val p53] (inactive)",
O=C(N/N=C/c1c(O)n(C2CC2)c(=S)[nH]c1=O)c1ccccc1,-9.38% (inactive),
COc1ccc(CN2CCNCC2)cc1,19.8% (inactive),
Nc1ccccc1N=Cc1c(O)n(CCC2=CCCCC2)c(=O)[nH]c1=O,12.5% (inactive),
O=C(c1cc2c(s1)CCCC2)N1CCC2(CC1)OCCO2,33.3% (inactive),
O=C(N/N=C/c1c(O)n(Cc2ccccc2)c(=O)[nH]c1=O)c1ccccc1,-38.5% [at 9.22 µM] (inactive),
COc1ccc(NC(=O)C2C3CCC(O3)C2C(=O)O)c(OC)c1 (stereo unspecified),2.6% (inactive),
Cc1cc(N2C(=O)C3CCCN3C2c2sccc2C)no1 (stereo unspecified),"-20.3% [at 46.1 µM, H1299 line expressing heat-sensitive Ala138Val p53] (inactive)",
N=C1c2ccccc2CN1CC(=O)c1ccccc1,,20.6 µM (active)
